# Values joined by “and” are separate entries in the source; they are usually repeats but may differ in a detail not shown here. Identical values can stand only once. Results filed as inconclusive are left out. A call without a number means that no potency is given here. Some structures have more than one record in an assay (separate samples or runs), and their calls can disagree. Active and inactive are the calls of the source. Unless noted, the call rests on the fitted dose curve; in most records, active means well fitted curve in the direction sought with a large enough effect in the repeat runs; inconclusive means weak or mixed curves; inactive means no such curve, though single readings can be large; an effect the other way counts as inactive or inconclusive.
# Assays:
# [1] = biological target: Cytochrome P450 2D6 (Homo sapiens) (UniProt P10635); experiment: Cytochrome P450 Family 2 Subfamily D Member 6 (CYP2D6) small molecule antagonists: luciferase reporter qHTS assay (AID 1671196); conditions: P450-Glo CYP2D6 enzyme assay, luciferin luminescence, 1 h; series mostly up to 115 µM; further: nearly all actives have a fitted effect of over 50% in size; further: potency means the concentration at half of the fitted maximal effect
# Cytochrome P450 2D6 (Homo sapiens), sequence (P10635 whole entry, looked up): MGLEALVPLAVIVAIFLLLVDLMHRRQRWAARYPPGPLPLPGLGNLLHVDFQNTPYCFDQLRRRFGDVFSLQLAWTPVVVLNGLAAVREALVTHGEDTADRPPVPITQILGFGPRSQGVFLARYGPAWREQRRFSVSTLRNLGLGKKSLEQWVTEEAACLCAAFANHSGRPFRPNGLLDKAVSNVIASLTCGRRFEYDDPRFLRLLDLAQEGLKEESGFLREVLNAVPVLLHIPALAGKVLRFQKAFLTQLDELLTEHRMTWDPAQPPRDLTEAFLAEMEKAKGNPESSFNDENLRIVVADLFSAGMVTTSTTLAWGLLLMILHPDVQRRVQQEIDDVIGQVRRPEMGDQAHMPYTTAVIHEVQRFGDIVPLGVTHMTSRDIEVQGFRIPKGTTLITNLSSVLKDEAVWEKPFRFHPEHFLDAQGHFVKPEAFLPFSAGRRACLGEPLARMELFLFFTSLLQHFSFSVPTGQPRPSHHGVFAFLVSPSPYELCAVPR
# Summary of the method: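 Room-temperature luminescent CYP2D6 activity assay: compound preincubated 10 min with enzyme–substrate mix, NADPH-initiated reaction 1 h, detection reagent 20 min before reading.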
# [2] = biological target: Cytochrome P450 2C19 (Homo sapiens) (UniProt P33261); experiment: Cytochrome P450 Family 2 Subfamily C Member 19 (CYP2C19) small molecule antagonists: luciferase reporter qHTS assay (AID 1671197); conditions: P450-Glo CYP2C19 enzyme, luciferin luminescence, 1 h; series mostly up to 115 µM; further: nearly all actives have a fitted effect of over 65% in size; further: potency means the concentration at half of the fitted maximal effect
# Cytochrome P450 2C19 (Homo sapiens), sequence (P33261 whole entry, looked up): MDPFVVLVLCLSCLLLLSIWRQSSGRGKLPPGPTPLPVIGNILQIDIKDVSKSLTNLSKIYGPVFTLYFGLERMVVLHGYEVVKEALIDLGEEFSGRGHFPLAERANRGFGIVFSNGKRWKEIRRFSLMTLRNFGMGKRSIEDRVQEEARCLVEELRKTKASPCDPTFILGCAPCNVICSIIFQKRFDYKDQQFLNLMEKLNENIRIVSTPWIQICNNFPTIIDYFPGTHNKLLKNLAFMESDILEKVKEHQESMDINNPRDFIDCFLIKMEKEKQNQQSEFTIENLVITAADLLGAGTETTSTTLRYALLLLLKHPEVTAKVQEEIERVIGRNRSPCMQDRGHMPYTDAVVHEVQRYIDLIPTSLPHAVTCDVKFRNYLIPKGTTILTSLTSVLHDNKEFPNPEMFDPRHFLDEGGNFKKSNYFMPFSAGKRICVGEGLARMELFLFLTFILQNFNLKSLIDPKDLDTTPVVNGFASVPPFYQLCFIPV
# Summary of the method: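 Compounds were tested on CYP2C19 activity via proluciferin conversion to luciferin. The 37C, 1 h reaction followed NADPH addition; detection reagent stopped it.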
# [3] = biological target: Cytochrome P450 2C9 (Homo sapiens) (UniProt P11712); experiment: Cytochrome P450 Family 2 Subfamily C Member 9 (CYP2C9) small molecule antagonists: luciferase reporter qHTS assay (AID 1671198); conditions: P450-Glo CYP2C9 enzyme assay, luciferin luminescence; series mostly up to 115 µM; further: nearly all actives have a fitted effect of over 50% in size; further: potency means the concentration at half of the fitted maximal effect
# Cytochrome P450 2C9 (Homo sapiens), sequence (P11712 whole entry, looked up): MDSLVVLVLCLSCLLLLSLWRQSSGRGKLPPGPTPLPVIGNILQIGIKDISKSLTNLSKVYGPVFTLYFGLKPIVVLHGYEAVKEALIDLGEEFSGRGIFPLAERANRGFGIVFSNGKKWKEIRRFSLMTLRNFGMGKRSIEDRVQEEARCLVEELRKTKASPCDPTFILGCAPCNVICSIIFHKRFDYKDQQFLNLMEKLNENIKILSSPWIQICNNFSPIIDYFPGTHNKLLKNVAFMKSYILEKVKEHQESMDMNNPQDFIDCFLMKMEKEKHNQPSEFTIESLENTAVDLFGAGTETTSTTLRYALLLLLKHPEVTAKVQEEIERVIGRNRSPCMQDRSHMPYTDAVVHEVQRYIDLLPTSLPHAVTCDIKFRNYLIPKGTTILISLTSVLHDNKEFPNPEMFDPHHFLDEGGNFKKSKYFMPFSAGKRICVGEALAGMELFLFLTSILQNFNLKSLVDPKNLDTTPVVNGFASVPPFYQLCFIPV
# Summary of the method: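 P450-Glo proluciferin substrate with CYP2C9 enzyme; 10 min RT preincubation, then NADPH regeneration 1 h at 37C; luciferin detection reagent 20 min RT, luminescence in relative luminescence units.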
# [4] = biological target: Cytochrome P450 1A2 (Homo sapiens) (UniProt P05177); experiment: Cytochrome P450 Family 1 Subfamily A Member 2 (CYP1A2) small molecule antagonists: luciferase reporter qHTS assay (AID 1671199); conditions: P450-Glo CYP1A2 enzyme, luciferin luminescence, 1 h; series mostly up to 115 µM; further: nearly all actives have a fitted effect of over 50% in size; further: potency means the concentration at half of the fitted maximal effect
# Cytochrome P450 1A2 (Homo sapiens), sequence (P05177 whole entry, looked up): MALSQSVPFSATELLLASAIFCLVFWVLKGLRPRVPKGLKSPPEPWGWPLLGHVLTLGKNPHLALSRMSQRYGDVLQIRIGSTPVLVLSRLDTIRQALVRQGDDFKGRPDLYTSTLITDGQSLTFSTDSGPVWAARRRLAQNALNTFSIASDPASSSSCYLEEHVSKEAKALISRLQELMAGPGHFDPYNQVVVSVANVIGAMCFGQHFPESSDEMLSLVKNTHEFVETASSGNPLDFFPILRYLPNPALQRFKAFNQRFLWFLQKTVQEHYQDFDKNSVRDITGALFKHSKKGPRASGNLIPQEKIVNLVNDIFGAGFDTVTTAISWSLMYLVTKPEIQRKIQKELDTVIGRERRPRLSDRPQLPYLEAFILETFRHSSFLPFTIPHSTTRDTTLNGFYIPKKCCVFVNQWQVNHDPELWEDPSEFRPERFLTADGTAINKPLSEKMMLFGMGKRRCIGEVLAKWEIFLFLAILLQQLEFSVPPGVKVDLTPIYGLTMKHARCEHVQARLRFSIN
# Summary of the method: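 Room-temperature CYP1A2 reaction with proluciferin substrate: compounds added from DMSO, 10 min preincubation, NADPH regeneration for 1 h. Luciferin detection reagent then added; luminescence recorded as RLU.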
# [5] = biological target: Voltage-gated inwardly rectifying potassium channel KCNH2 (Homo sapiens) (UniProt Q12809); experiment: Human Ether-a-go-go-Related Gene (hERG) channel small molecule antagonists: fluorescence cell-based qHTS assay (AID 1671200); conditions: hERG-U2OS cells, FluxOR thallium flux fluorescence; series mostly up to 76.8 µM;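 further: hERG-expressing U2OS cells given a thallium stimulus after FluxOR II dye loading; nearly all actives have a fitted effect of over 50% in size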
# Voltage-gated inwardly rectifying potassium channel KCNH2 (Homo sapiens), sequence (Q12809 whole entry, looked up): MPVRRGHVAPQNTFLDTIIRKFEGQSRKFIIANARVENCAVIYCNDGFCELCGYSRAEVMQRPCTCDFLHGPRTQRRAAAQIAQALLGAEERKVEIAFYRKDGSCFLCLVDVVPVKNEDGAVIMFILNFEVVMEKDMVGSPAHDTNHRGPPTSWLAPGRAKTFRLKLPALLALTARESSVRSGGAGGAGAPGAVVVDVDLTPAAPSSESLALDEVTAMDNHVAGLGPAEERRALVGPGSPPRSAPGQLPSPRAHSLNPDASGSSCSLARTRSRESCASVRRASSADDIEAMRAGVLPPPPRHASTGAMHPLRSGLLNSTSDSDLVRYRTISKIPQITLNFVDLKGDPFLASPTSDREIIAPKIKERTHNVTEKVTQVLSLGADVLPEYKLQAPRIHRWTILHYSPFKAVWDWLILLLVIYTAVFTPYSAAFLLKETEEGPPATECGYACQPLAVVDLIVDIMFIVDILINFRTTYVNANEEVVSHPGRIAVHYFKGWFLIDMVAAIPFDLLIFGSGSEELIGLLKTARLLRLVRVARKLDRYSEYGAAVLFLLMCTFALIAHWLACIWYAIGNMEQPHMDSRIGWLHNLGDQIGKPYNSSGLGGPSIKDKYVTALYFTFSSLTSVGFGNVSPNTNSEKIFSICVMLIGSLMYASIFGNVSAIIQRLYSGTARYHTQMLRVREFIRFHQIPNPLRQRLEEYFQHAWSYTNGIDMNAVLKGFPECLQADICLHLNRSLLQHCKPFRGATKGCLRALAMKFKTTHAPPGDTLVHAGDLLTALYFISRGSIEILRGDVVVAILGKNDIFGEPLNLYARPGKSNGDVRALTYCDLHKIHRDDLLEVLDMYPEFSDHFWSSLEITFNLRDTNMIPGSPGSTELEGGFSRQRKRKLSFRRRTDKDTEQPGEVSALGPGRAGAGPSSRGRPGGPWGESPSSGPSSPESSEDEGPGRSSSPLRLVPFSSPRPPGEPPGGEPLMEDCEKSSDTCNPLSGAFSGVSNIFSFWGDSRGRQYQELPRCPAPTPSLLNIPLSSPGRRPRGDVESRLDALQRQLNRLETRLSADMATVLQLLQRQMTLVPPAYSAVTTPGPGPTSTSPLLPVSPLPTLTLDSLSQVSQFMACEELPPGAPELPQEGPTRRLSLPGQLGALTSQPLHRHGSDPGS
# Summary of the method: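 Fluorescence at 540 nm emission (480 nm excitation) was recorded kinetically for 2 min at 1-second intervals once the thallium-containing stimulus reached cells previously loaded with FluxOR II dye.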
# [6] = biological target: Cytochrome P450 3A4 (Homo sapiens) (UniProt P08684); experiment: Cytochrome P450 Family 3 Subfamily A Member 4 (CYP3A4) small molecule antagonists: luciferase reporter qHTS assay (AID 1671201); conditions: P450-Glo CYP3A4 enzyme, luciferin luminescence, 1 h; series mostly up to 115 µM; further: nearly all actives have a fitted effect of over 50% in size; further: potency means the concentration at half of the fitted maximal effect
# Cytochrome P450 3A4 (Homo sapiens), sequence (P08684 whole entry, looked up): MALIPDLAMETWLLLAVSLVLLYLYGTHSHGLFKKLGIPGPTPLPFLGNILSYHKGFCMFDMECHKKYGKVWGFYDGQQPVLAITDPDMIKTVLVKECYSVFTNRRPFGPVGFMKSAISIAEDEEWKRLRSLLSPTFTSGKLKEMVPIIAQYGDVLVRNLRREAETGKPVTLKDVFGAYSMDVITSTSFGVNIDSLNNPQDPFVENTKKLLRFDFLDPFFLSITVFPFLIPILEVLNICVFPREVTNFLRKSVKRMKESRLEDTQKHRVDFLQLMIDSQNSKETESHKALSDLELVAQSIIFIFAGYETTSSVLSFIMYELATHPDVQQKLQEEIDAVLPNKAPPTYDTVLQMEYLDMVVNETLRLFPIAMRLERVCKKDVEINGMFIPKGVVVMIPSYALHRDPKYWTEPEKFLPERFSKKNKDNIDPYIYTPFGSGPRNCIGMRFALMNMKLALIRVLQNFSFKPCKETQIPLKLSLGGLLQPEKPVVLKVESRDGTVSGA
# Summary of the method: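 qHTS, 1536-well. CYP3A4 + proluciferin substrate, cpd 10 min RT → NADPH regen 1 h RT → detection reagent 20 min → luminescence (RLU). Ketoconazole positive control.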
# [7] = biological target: Acetylcholinesterase (Homo sapiens) (UniProt P22303); experiment: Acetylcholinesterase (AChE) small molecule antagonists: enzyme-based qHTS assay with human liver microsomes (AID 1347399; calls by dose curve; further: nearly all actives have a fitted effect of over 60% in size); conditions: Potency: qHTS inhibition; series mostly up to 115 µM
# Acetylcholinesterase (Homo sapiens), sequence (P22303 whole entry, looked up): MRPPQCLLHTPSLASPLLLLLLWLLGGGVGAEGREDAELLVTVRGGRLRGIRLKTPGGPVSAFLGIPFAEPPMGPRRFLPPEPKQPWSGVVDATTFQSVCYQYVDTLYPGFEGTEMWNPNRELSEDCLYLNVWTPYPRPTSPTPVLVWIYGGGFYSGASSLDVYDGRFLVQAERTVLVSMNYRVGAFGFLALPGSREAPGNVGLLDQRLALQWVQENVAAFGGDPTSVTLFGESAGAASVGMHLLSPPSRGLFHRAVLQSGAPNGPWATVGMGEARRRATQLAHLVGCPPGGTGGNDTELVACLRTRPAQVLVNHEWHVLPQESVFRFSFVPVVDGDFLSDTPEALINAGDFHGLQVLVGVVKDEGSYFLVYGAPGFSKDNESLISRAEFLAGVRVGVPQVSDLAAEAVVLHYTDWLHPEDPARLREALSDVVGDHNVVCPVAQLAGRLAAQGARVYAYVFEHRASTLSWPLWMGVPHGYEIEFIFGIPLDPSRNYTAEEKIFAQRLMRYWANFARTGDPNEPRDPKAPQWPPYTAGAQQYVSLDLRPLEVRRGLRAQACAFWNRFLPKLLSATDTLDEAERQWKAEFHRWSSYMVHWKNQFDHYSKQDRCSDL
# Summary of the method: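 Recombinant human AChE (50 mU/mL in the enzyme mix) and human liver microsomes (0.25 mg/mL final) were preincubated with compound and NADPH (0.25 mg/mL final) for 30 min at 37 C. Acetylthiocholine/DTNB was then added; thiocholine was read colorimetrically after 10 min at room temperature.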
Compound,Potency [1],Potency [2],Potency [3],Potency [4],Potency [5],Potency [6],Potency [7]
CN(C)NC(=O)CCC(=O)O,inactive,inactive,inactive,inactive,inactive,inactive,
Cc1ccc(N)cc1,5.06 µM (active) and 25.2 µM (active),35.8 µM (active) and 38.6 µM (active) and 31.7 µM (active),40.2 µM (active),28.4 µM (active) and 30.6 µM (active) and 25.2 µM (active),inactive,inactive,
Cc1ccccc1N,inactive and 40.7 µM (active),,40.7 µM (active) and 79.6 µM (active) and 35.6 µM (active),inactive and 36.3 µM (active) and 31.7 µM (active),inactive,inactive and 28.8 µM (active) and 28.3 µM (active),
CNCC(O)c1ccc(O)cc1 (stereo not given),39.9 µM (active),70.9 µM (active) and inactive,inactive,inactive,inactive,inactive,
OCC(O)CCl (stereo not given),inactive,79.6 µM (active) and inactive,inactive,,inactive,inactive,
CNC(=O)O/N=C/C(C)(C)S(C)=O (stereo not given),inactive,inactive,inactive,inactive,inactive,inactive,
C/C=C/c1ccc2c(c1)OCO2,inactive,inactive and 79.6 µM (active),inactive,39.9 µM (active),inactive,inactive,
OCCCCO,,,,,inactive,,
N#Cc1ccccn1,inactive,inactive and 71 µM (active),inactive,inactive,inactive,inactive,
CNC(=O)O/N=C(\SC)C(=O)N(C)C,30.9 µM (active) and 28.2 µM (active),34.6 µM (active) and 28.2 µM (active),inactive,inactive,inactive,inactive,
CC(C)CCCCCCOC(=O)c1ccccc1C(=O)OCCCCCCC(C)C,inactive,71 µM (active),,63.2 µM (active),inactive,,
CNC(=O)O/N=C/C(C)(C)SC,inactive,40.3 µM (active) and inactive,,inactive,inactive,inactive,
Nc1cccc(Cl)c1,inactive,40.4 µM (active) and inactive,71.8 µM (active) and inactive,40.4 µM (active) and inactive,inactive,inactive,
C=CC(=O)OCC(CC)CCCC (stereo not given),,,,,inactive,,
O=P1(NCCCl)OCCCN1CCCl (stereo not given),,,,,inactive,,
COc1cc(-c2ccc(N)c(OC)c2)ccc1N,40.1 µM (active) and 39.5 µM (active) and 34 µM (active),,12.7 µM (active) [middle of 4 runs],1.79 µM (active) [middle of 4 runs],inactive,,
Nc1ccc(N)cc1,39.9 µM (active),34.7 µM (active) [middle of 4 runs],11.3 µM (active) and 28.3 µM (active) and 8.71 µM (active),,inactive,,
Cl/C=C/Cl,inactive,inactive,inactive,inactive,inactive,inactive,
CC(=O)/C=C/c1ccccc1,inactive and 35.6 µM (active),78.2 µM (active),inactive,31.7 µM (active) and 39.9 µM (active),inactive,inactive,
NNc1ccccc1,,,39.5 µM (active) and 39.8 µM (active) and 50.2 µM (active),,inactive,,
ClC(Cl)c1ccccc1,,40.6 µM (active) and inactive,inactive,inactive,inactive,inactive,
CNC(=O)O/N=C/C(C)(C)S(C)(=O)=O,inactive,inactive,inactive,inactive,inactive,inactive,
COc1nc(NC(C)C)nc(NC(C)C)n1,inactive,,inactive,31.8 µM (active) and 28.3 µM (active),inactive,inactive,inactive
Oc1ccc(Cl)cc1,,,,,inactive,,
N#Cc1cccc(C#N)c1,31.2 µM (active) and inactive,inactive,inactive,inactive,inactive,inactive,
Nc1cc(Cl)cc(Cl)c1,inactive,inactive,inactive,21.6 µM (active) and 28.3 µM (active),inactive,,
Cc1ccc(N=C=O)cc1N=C=O,40.9 µM (active) and 11.2 µM (active) and inactive,36.5 µM (active) and 10 µM (active) and inactive,36.5 µM (active) and 25.1 µM (active) and 79.6 µM (active),36.5 µM (active) and 35.5 µM (active),inactive,5.78 µM (active) and 2.82 µM (active) and inactive,
CCCOC(=O)c1ccccc1C(=O)OCCC,inactive,8.09 µM (active) and 8.94 µM (active),32.2 µM (active) and 35.6 µM (active),2.03 µM (active) and 3.17 µM (active),inactive,inactive,
CN(C)C(=O)C(c1ccccc1)c1ccccc1,inactive,70.9 µM (active),62.3 µM (active),inactive,inactive,inactive,
Cc1cccc(N)c1,31.8 µM (active) and inactive,7.99 µM (active) and 45.1 µM (active) and 39.9 µM (active),8.96 µM (active) and 35.6 µM (active),31.8 µM (active) and inactive and 31.7 µM (active),inactive,3.18 µM (active) and inactive,

# Source: PubChem BioAssay (Tox21)
